In PubChem BioAssay AID1159580 (chemical genetic matrix, 2015):
Screen size: about 5,500 compounds; about 2,000 (36%) were called active. Not shown: some 18% with an inconclusive outcome. Cut-off read from the data, not from the text of the source: active = normalized growth mostly below about 0.91 (no sharp cut-off); inconclusive = no clear call, values can overlap the other calls; inactive = mostly above about 0.92. The list shows a part of the results.

Experiment: chemical genetic growth profiling, strain panel (AID 1159580);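 note: tested at 20 µM; growth read once vehicle control cultures reached saturation at 30 °C; 1 = growth at the plate median or of vehicle wells; lower values mean less growth of the strain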
Conditions: S. cerevisiae deletion strains, growth OD

Measured: normalized growth

Nc1nc2[nH]c(=O)c(=O)[nH]c2c(=O)[nH]1
inactive: locus YAL013W, strain DEP1, hits give low values 1.01 | locus YBR021W, strain FUR4, hits give low values 0.971 | locus YBR229C, strain ROT2, hits give low values 0.998 | locus YCL029C, strain bik1, hits give low values 1.03 | locus YDL035C, strain GPR1, hits give low values 1.01 | locus YDL074C, strain BRE1, hits give low values 1.01 | locus YDL101C, strain DUN1, hits give low values 1 | locus YDL134C, strain PPH21, hits give low values 1.02 | locus YDL185W, strain tfp1, hits give low values 1.01 | locus YDL192W, strain arf1, hits give low values 0.995 | locus YDR101C, strain arx1, hits give low values 0.987 | locus YDR162C, strain NBP2, hits give low values 1.05 | locus YDR318W, strain mcm21, hits give low values 1.01 | locus YDR388W, hits give low values 1.01 | locus YDR502C, strain sam2, hits give low values 1.01 | locus YEL061C, strain CIN8, hits give low values 1.01 | locus YER110C, hits give low values 1.01 | locus YER155C, strain BEM2, hits give low values 1.01 | locus YER167W, strain BCK2, hits give low values 1.01 | locus YGL078C, strain dbp3, hits give low values 1.01 | locus YGL086W, strain mad1, hits give low values 0.978 | locus YGL248W, strain PDE1, hits give low values 1.01 | locus YGR078C, strain PAC10, hits give low values 1.01 | locus YGR135W, strain pre9, hits give low values 1.03 | locus YGR252W, strain gcn5, hits give low values 1.01 | locus YHR030C, strain SLT2, hits give low values 1.01 | locus YHR079C, strain IRE1 (second series), hits give low values 1 | locus YHR094C, strain hxt1, hits give low values 1.01 | locus YHR129C, strain ARP1, hits give low values 1.01 | locus YHR200W, strain rpn10, hits give low values 0.992 | locus YIL066C, strain RNR3, hits give low values 1.02 | locus YIL073C, strain SPO22, hits give low values 1.04 | locus YIL125W, strain kgd1, hits give low values 1.01 | locus YIR030C, strain dcg1, hits give low values 1.01 | locus YJL095W, strain BCK1, hits give low values 1.02 | locus YJL134W, strain LCB3, hits give low values 1.02 | locus YJL168C, strain set2, hits give low values 1 | locus YJL187C, strain SWE1 (second series), hits give low values 1.01 | locus YJR043C, strain POL32, hits give low values 0.996 | locus YKL009W, strain mrt4, hits give low values 0.998 | locus YKL068W, hits give low values 1.01 | locus YKL085W, strain MDH1 (second series), hits give low values 1.02 | locus YKL085W, strain MDH1, hits give low values 1.02 | locus YKL190W, strain CNB1, hits give low values 1.01 | locus YKR001C, strain vps1, hits give low values 1 | locus YLR039C, strain RIC1, hits give low values 1.03 | locus YLR058C, strain SHM2, hits give low values 1.01 | locus YLR102C, strain apc9, hits give low values 1.01 | locus YLR262C, strain YPT6, hits give low values 1.08 | locus YLR268W, strain sec22, hits give low values 1.02 | locus YLR330W, strain CHS5, hits give low values 1.01 | locus YLR342W, strain FKS1 (second series), hits give low values 0.973 | locus YLR371W, strain rom2, hits give low values 1.02 | locus YLR418C, strain cdc73, hits give low values 0.971 | locus YML016C, strain PPZ1, hits give low values 0.996 | locus YML032C, strain rad52, hits give low values 1.02 | locus YML124C, strain tub3, hits give low values 1.01 | locus YMR078C, strain ctf18, hits give low values 1 | locus YMR223W, strain ubp8, hits give low values 1.01 | locus YMR263W, strain SAP30, hits give low values 1.01 | locus YMR307W, strain GAS1, hits give low values 1.02 | locus YNL067W, strain RPL9B, hits give low values 1.02 | locus YNL128W, strain TEP1, hits give low values 1.05 | locus YNL153C, strain GIM3, hits give low values 1.01 | locus YNL233W, strain BNI4, hits give low values 1.03 | locus YNL250W, strain rad50, hits give low values 1.02 | locus YNL271C, strain bni1, hits give low values 1.01 | locus YNL298W, strain CLA4, hits give low values 1 | locus YNL307C, strain MCK1, hits give low values 1 | locus YNR052C, strain pop2, hits give low values 1.02 | locus YOL006C, strain TOP1, hits give low values 1.01 | locus YOL012C, strain htz1 1.04 | locus YOL147C, strain pex11, hits give low values 1 | locus YOR061W, strain CKA2, hits give low values 1 | locus YOR069W, strain VPS5, hits give low values 1.01 | locus YOR136W, strain idh2, hits give low values 1.01 | locus YOR144C, strain elg1, hits give low values 1 | locus YOR184W, strain ser1, hits give low values 0.996 | locus YOR316C, strain cot1, hits give low values 1.01 | locus YPR119W, strain clb2, hits give low values 1.02 | locus YPR141C, strain kar3, hits give low values 1.01 | locus YPR163C, strain tif3, hits give low values 1.02 | locus YPR167C, strain met16, hits give low values 1.04 | strain wtn01, hits give low values 1
